Experimental findings from PubChem BioAssay (Tox21) are described below.

Molecules are shown by their SMILES. Results filed as inconclusive are left out. Active and inactive are the calls of the source. The call rests on the fitted dose curve.
On the % scale 0 is the no-effect control and ±100 the full control effect.

The test can be described thus: qHTS assay to identify small molecule agonists of the endoplasmic reticulum stress response signaling pathway - cell viability counter screen (AID 1159517). Further: nearly all actives have a fitted effect of over 50% in size. The following applies: ESRE-bla HeLa viability, CellTiter-Glo luminescence, 5 h; series mostly up to 61 µM; activity change, negative = cytotoxicity: at the top concentration. The text has this:
U.S. Tox21 Program National Center for Advancing Translational Sciences [NCATS] NIH Chemical Genomics Center [NCGC] U.S. Environmental Protection Agency [EPA] National Institutes of Environmental Health Sciences [NIEHS] National Toxicology Program [NTP] U.S. Food and Drug Administration [FDA] Tox21 Assay Overview: Endoplasmic Reticulum (ER) plays an important role in cellular signaling, protein folding/maturation, stress response, lipid biosynthesis, calcium storage and release etc. Under stress conditions, proteins in ER misfold or unfold, and leading to the expression of ER stress responsive genes. ER stress has been associated with a variety of pathophysiological conditions such as cancer, inflammation, neurodegenerative diseases, diabetes, ischemic heart disease etc. To identify the compounds that induce ER stress response, an ER stress reporter cell line, CellSensor ESRE-bla HeLa (Life Technologies, Carlsbad, CA) containing a beta-lactamase reporter gene under control of the Endoplasmic reticulum Stress Response Element (ESRE) was used to screen Tox21 10K compound library. The cytotoxicity of the Tox21 compound library against the ESRE-bla HeLa cell line was tested in parallel by measuring cell viability using the CellTiter-Glo assay in the same wells.
Tox21 Assay Protocol Summary: ESRE-bla HeLa cells were dispensed at 1,500 cells/6 uL of assay medium per well into black wall/clear-bottom 1536-well plates using a Multidrop Combi (ThermoFisher Scientific, Waltham, MA) dispenser. After the assay plates were incubated at 37 C and 5% CO2 for an overnight, 23 nL of compounds dissolved in DMSO, positive controls or DMSO only was transferred to the assay plate by a Pintool station (Kalypsys, San Diego, CA). The assay plates were incubated at 37 C and 5% CO2 for 5 hr. One uL of LiveBLAzer B/G FRET substrate (Life Technologies) was added using a FRD (Flying Reagent Dispenser, Aurora Discovery, San Diego, CA) and the plates were incubated at room temperature for 2 hr. Fluorescence intensity (405 nm excitation, 460 nm and 530 nm emissions) was measured using an Envision plate reader (PerkinElmer, Shelton, CT). For cytotoxicity, 4 ul/well of CellTiter-Glo reagent was added into the assay plates using an FRD. After 30 min incubation at room temperature, the luminescence intensity was measured using a ViewLux plate reader (PerkinElmer).
On the technique in general: qHTS replaces the single test concentration by a dilution series.
`O=C1CCCN1C1CCCCC1`: the “activity change, negative = cytotoxicity” value is -14.7% (inactive).

With `O=C1CC2CC1C1CCCC21` (stereo not given), the “activity change, negative = cytotoxicity” value was 23.5% (inactive).

In the case of `O=C(O)COc1nn(Cc2ccccc2)c2ccccc12`, the “activity change, negative = cytotoxicity” value was -12.2% (inactive).

Take `NC(=O)Nc1ccccc1`: the “activity change, negative = cytotoxicity” value is -9.74% (inactive).

Regarding `COC(=O)[C@@H](N)Cc1ccc(O)c(O)c1`, the “activity change, negative = cytotoxicity” value was -1.26% (inactive).

With `CCC(=O)OC(C)c1ccccc1` (stereo not given), the “activity change, negative = cytotoxicity” value was 15.7% (inactive).

Take `O=C(O)c1ccccc1OP(=O)(O)O`: the “activity change, negative = cytotoxicity” value was 6.39% (inactive).

For `C1CN(CCOCCN2CCOCC2)CCO1`, the “activity change, negative = cytotoxicity” value is 2.33% (inactive).

For the compound `Nc1cc(=O)[nH]c(N)n1`, the “activity change, negative = cytotoxicity” value is 9.57% (inactive).

With `C=COCC1CCC(CO)CC1` (stereo not given), the “activity change, negative = cytotoxicity” value is -15.8% (inactive).

With `COc1ccc(CCN(C)CCCC(C#N)(c2cc(OC)c(OC)c(OC)c2)C(C)C)cc1OC` (stereo not given), the “activity change, negative = cytotoxicity” value was 7.7% (inactive).

Regarding `CCOC(C)(C)C`, the “activity change, negative = cytotoxicity” value was -4.76% [at 78.8 µM] (inactive).

`N[C@H](C(=O)O)c1ccc(O)cc1`: the “activity change, negative = cytotoxicity” value is -7.5% [at 28.5 µM] (inactive).

Take `CCCN(CCC)CCc1cccc2c1CC(=O)N2`: the “activity change, negative = cytotoxicity” value was -2.96% (inactive).

In the case of `C=C1CC[C@H]2C[C@@H]1C2(C)C`, the “activity change, negative = cytotoxicity” value was -5.03% (inactive).

Take `NC(CSCC(=O)O)C(=O)O` (stereo not given): the “activity change, negative = cytotoxicity” value is -12.5% (inactive).

For `CCCc1cc(C(N)=S)ccn1`, the “activity change, negative = cytotoxicity” value was 11.7% (inactive).

Take `Nc1c[n+](N2CCOCC2)no1`: the “activity change, negative = cytotoxicity” value is 7.32% (inactive).

As for `CCN(CC)CCOCCOC(=O)C1(c2ccccc2)CCCC1`, the “activity change, negative = cytotoxicity” value was 3.1% (inactive).

Take `CCn1nc(C(=O)O)c(=O)c2cc3c(cc21)OCO3`: the “activity change, negative = cytotoxicity” value was -3.75% (inactive).

Turning to `Cc1ccc(C#N)cc1`, the “activity change, negative = cytotoxicity” value is 0.214% (inactive).

`NS(=O)(=O)c1cc(C(=O)O)cc(N2CCCC2)c1Oc1ccccc1`: the “activity change, negative = cytotoxicity” value was -1.69% (inactive).

Regarding `NC(=O)c1ccc(N)cc1`, the “activity change, negative = cytotoxicity” value is 7.42% (inactive).

On to `ClC(Cl)(Br)Br`, for which the “activity change, negative = cytotoxicity” value was -26.5% (inactive).

`CC(C)OC(=O)c1ccccc1`: the “activity change, negative = cytotoxicity” value was -7.02% [at 78.8 µM] (inactive).

Consider `Cc1nc2c([nH]1)c(=O)n(C)c(=O)n2Cc1ccco1`, for which the “activity change, negative = cytotoxicity” value is -20.4% (inactive).

On to `Cc1cccc(C)c1NC(=O)C(C)N` (stereo not given), for which the “activity change, negative = cytotoxicity” value was -0.0564% (inactive).

As to `Nc1c2c(nc3ccccc13)CCCC2O` (stereo not given), the “activity change, negative = cytotoxicity” value is -5.44% (inactive).

For `O=C(O)Cc1ccc(CCNS(=O)(=O)c2ccc(Cl)cc2)cc1`, the “activity change, negative = cytotoxicity” value was -3.04% (inactive).

In the case of `O=C1CCCCCCCCCCCN1`, the “activity change, negative = cytotoxicity” value is 0.357% (inactive).

For `N=c1nc(N2CCCCC2)cc(N)n1O`, the “activity change, negative = cytotoxicity” value is -3.97% (inactive).

In the case of `c1ccc(CC2=NCCN2)cc1`, the “activity change, negative = cytotoxicity” value is 18.8% (inactive).

Take `CCN1CCC[C@H]1CNC(=O)c1cc(S(N)(=O)=O)ccc1OC`: the “activity change, negative = cytotoxicity” value was 15.4% (inactive).

`CC(=O)Nc1c(I)cc(I)c(C(=O)O)c1I`: the “activity change, negative = cytotoxicity” value was -2.71% (inactive).

As to `CN1CCC(=C2c3ccccc3CC(=O)c3sccc32)CC1`, the “activity change, negative = cytotoxicity” value is 5.58% (inactive).

Consider `CN1CCN(c2cc3c(cc2F)c(=O)c(C(=O)O)cn3-c2ccc(F)cc2)CC1`, for which the “activity change, negative = cytotoxicity” value is 11.5% (inactive).

Regarding `CO[Si](CCCOCC1CO1)(OC)OC` (stereo not given), the “activity change, negative = cytotoxicity” value was -17.8% (inactive).

In the case of `C=CCOCC(CC)(CO)COCC=C`, the “activity change, negative = cytotoxicity” value was -12.7% (inactive).

As for `N=C(N)c1ccc2cc(OC(=O)c3ccc(N=C(N)N)cc3)ccc2c1`, the “activity change, negative = cytotoxicity” value was 2.19% (inactive).

`C=CCS(=O)(=O)O`: the “activity change, negative = cytotoxicity” value is -10.7% (inactive).
